In ChEMBL document CHEMBL3988442, “University of Dundee, Small-Polar-MMV Screening Library” (2021):
For some of these results: Measured potencies and affinities stand elsewhere.

What was measured:
Set-up in all cases: scale not given: direction of the effect not stated beside the values
[1] = target: Protein translocase subunit SecA (Escherichia coli (strain K12)) (UniProt P10408); assay: Assay to Identify E. coli SecA ATPase Inhibitors; assay type: functional; settings: 30 µM
[2] = target: T1, Ubiquitin-activating enzyme e1, putative (Leishmania donovani (strain BPK282A1)) (UniProt E9BSI1); assay: Leishmania donovani Ubiquitin Activating Enzyme (LdE1); assay type: functional; settings: 30 µM
T1 sequence (whole entry): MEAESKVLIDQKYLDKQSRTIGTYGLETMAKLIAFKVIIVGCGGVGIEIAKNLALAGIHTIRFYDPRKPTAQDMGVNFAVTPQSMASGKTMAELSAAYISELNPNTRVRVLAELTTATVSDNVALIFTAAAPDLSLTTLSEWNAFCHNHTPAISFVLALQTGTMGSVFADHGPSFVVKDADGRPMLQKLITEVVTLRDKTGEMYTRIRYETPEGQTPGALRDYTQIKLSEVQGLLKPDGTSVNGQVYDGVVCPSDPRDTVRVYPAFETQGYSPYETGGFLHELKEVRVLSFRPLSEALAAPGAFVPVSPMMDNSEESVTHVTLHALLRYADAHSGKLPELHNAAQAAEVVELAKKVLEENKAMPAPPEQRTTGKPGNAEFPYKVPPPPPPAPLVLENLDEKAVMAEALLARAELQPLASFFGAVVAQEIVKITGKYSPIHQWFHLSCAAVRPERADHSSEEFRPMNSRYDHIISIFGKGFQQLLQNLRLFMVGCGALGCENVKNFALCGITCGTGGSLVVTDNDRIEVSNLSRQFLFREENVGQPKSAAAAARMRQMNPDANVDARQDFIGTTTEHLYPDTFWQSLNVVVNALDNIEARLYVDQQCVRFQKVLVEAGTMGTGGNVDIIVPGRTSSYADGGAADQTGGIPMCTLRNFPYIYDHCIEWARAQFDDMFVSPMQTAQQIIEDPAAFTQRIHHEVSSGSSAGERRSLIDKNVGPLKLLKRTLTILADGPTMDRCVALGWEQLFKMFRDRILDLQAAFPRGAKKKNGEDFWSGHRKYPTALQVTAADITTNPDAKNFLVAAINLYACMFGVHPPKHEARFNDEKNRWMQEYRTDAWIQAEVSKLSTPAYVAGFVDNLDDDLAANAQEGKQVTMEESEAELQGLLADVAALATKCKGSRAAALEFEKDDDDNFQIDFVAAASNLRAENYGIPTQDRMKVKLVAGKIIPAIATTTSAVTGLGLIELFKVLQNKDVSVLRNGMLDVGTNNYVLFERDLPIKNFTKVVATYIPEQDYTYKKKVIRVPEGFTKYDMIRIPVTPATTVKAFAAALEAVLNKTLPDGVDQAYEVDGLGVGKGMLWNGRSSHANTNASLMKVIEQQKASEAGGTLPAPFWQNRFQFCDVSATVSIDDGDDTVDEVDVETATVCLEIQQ

[3] = target: AMP-activated protein kinase, AMPK (Homo sapiens) (UniProt P54646+O43741+P54619+Q9UGJ0+Q9Y478+Q13131+Q9UGI9); assay: AMP-dependent Kinase enzyme assay. An in vitro enzyme assay that detects ADP turnover that is directly proportional to AMPK activity. This uses naive AMPK that is activated during the assay with MK-8722; assay type: functional; settings: 30 µM
[4] = target: Sialic acid-binding Ig-like lectin 9 (Homo sapiens) (UniProt Q9Y336); assay: Hs-Siglec9 ALPHAscreen SOP 20170721; settings: 10 µM
Trypanosoma cruzi = assay: Trypanosoma cruzi phosphomannomutase and mannose-1-phosphate guanylyltransferase assay; assay type: functional; settings: 10 µM
[5] = target: T2, Arginase-2, mitochondrial (Homo sapiens) (UniProt P78540); assay: in vitro enzyme assay to detect the production of urea directly proportional to the activity of Arginase II; assay type: functional; settings: 33.3 µM; further: in the data most compounds retested in dose-response had high values
T2 sequence (whole entry): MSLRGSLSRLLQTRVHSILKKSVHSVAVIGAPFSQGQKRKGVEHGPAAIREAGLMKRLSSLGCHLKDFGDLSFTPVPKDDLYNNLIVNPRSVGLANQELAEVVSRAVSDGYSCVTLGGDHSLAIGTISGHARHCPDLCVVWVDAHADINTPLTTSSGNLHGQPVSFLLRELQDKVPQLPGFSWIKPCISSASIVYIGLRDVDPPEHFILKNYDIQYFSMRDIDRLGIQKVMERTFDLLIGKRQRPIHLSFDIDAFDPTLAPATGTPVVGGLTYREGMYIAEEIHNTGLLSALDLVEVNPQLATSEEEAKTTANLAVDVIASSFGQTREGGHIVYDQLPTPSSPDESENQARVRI

[6] = target: T3, Proteasome subunit beta (Trypanosoma cruzi) (UniProt O96673); assay: Trypanosoma cruzi proteasome chymotrypsin-like activity (TcProtChymo) assay.; further: in the data most compounds retested in dose-response had high values; assay type: functional; settings: 9.37 µM
T3 sequence (whole entry): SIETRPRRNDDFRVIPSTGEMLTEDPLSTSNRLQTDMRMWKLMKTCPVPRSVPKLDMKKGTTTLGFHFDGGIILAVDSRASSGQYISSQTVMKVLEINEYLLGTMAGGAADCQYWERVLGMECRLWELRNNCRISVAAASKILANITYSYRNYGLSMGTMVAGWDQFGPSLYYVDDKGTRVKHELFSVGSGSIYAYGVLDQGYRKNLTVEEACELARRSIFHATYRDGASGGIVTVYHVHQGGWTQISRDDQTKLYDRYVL

Homo sapiens = species on record: Homo sapiens; assay: To identify inhibition of the IFN signalling (Jak-Stat) pathway via expression of an eGFP reporter gene under the control of an IFN-stimulated response element (ISRE) containing MxA promoter.; assay type: functional; settings: 30 µM
[7] = target: T4, Tyrosyl-tRNA synthetase, putative (Trypanosoma cruzi (strain CL Brener)) (UniProt Q4DSP6); assay: Trypanosoma cruzi tyrosyl tRNA synthetase (TcYRS) _High Tyrosine SOP; assay type: functional; settings: 30 µM; further: in the data most compounds retested in dose-response had high values
T4 sequence (whole entry): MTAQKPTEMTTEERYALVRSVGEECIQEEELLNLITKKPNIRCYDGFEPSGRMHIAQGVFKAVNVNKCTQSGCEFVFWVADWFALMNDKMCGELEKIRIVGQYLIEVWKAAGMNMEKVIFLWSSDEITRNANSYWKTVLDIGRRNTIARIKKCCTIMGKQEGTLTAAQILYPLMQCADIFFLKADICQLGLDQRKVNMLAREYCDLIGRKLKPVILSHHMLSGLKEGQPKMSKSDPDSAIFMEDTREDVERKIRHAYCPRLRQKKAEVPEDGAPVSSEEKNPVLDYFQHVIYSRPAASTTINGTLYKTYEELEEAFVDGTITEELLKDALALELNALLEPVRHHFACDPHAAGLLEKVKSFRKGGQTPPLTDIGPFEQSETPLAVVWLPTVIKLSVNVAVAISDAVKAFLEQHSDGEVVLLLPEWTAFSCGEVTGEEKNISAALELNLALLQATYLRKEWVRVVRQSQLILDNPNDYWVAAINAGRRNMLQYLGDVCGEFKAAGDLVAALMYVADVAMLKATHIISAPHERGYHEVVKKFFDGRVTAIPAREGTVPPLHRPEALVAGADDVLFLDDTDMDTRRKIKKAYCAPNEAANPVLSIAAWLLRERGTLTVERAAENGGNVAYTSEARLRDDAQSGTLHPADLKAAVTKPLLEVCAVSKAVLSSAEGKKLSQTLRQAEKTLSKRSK

[8] = target: T4, Tyrosyl-tRNA synthetase, putative (Trypanosoma cruzi (strain CL Brener)); assay: Trypanosoma cruzi tyrosyl tRNA synthetase (TcYRS) SOP; assay type: functional; settings: 30 µM
[9] = target: Chromo domain-containing protein 1 (Saccharomyces cerevisiae (strain ATCC 204508 / S288c) (Baker's yeast)) (UniProt P32657); assay: ScCHD-1 Enzyme Inhibition Assay; assay type: functional; settings: 30 µM; further: in the data most compounds retested in dose-response had high values
Chain of Chromo domain-containing protein 1 (Saccharomyces cerevisiae (strain ATCC 204508 / S288c) (Baker's yeast)) (P32657 whole entry, the tested form may be a part): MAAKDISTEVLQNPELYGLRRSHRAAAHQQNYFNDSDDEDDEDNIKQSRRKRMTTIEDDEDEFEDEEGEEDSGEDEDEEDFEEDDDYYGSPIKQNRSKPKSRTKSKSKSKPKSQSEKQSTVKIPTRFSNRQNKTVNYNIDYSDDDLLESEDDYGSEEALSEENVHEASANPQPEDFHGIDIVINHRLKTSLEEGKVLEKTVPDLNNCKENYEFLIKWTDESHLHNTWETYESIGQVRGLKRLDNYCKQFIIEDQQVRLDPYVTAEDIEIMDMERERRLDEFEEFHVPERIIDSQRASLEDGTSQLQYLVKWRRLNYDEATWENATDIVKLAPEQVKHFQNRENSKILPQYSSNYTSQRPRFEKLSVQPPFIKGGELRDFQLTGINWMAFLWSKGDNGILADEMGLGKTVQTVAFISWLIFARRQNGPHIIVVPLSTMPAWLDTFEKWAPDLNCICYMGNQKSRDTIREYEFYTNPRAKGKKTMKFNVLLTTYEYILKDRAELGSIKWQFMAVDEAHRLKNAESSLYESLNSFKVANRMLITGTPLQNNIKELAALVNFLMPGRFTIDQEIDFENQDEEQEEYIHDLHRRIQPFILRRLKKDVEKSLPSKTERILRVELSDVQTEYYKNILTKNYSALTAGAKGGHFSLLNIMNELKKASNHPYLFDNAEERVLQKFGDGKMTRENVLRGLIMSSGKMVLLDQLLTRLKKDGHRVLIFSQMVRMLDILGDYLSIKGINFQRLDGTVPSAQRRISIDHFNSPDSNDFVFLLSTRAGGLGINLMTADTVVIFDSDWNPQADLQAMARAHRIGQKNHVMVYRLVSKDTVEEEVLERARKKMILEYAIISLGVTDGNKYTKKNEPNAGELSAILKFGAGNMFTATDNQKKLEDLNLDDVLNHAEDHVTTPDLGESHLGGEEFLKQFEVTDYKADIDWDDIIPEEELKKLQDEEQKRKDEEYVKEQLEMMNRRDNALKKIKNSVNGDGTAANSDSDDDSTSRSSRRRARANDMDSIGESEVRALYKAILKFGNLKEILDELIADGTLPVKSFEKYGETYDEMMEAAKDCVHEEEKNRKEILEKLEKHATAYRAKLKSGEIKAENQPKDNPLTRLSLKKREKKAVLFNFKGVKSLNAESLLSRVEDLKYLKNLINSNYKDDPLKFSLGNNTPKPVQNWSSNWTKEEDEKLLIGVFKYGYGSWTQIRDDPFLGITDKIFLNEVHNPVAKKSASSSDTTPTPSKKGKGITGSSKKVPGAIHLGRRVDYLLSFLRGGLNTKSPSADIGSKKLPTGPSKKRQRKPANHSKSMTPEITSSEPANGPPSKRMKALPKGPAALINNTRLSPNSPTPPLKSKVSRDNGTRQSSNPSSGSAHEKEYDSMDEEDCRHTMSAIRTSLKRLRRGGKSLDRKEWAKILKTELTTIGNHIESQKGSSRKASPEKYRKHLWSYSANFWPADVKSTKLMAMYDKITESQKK

Chain of Sialic acid-binding Ig-like lectin 9 (Homo sapiens) (Q9Y336 whole entry): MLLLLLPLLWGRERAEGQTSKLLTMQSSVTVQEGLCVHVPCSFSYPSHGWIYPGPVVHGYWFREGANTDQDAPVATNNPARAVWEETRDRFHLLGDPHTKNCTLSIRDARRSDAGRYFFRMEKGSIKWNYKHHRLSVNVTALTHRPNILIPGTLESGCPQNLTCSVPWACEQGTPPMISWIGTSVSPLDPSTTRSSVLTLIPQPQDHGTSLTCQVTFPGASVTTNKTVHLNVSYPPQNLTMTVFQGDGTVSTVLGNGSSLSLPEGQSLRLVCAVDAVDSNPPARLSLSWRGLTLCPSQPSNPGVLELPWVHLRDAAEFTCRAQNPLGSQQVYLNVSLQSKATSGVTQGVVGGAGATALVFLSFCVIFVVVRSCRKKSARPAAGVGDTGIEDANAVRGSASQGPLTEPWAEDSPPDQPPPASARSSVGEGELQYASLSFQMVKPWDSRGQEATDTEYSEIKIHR
Chain of Protein translocase subunit SecA (Escherichia coli (strain K12)) (P10408 whole entry): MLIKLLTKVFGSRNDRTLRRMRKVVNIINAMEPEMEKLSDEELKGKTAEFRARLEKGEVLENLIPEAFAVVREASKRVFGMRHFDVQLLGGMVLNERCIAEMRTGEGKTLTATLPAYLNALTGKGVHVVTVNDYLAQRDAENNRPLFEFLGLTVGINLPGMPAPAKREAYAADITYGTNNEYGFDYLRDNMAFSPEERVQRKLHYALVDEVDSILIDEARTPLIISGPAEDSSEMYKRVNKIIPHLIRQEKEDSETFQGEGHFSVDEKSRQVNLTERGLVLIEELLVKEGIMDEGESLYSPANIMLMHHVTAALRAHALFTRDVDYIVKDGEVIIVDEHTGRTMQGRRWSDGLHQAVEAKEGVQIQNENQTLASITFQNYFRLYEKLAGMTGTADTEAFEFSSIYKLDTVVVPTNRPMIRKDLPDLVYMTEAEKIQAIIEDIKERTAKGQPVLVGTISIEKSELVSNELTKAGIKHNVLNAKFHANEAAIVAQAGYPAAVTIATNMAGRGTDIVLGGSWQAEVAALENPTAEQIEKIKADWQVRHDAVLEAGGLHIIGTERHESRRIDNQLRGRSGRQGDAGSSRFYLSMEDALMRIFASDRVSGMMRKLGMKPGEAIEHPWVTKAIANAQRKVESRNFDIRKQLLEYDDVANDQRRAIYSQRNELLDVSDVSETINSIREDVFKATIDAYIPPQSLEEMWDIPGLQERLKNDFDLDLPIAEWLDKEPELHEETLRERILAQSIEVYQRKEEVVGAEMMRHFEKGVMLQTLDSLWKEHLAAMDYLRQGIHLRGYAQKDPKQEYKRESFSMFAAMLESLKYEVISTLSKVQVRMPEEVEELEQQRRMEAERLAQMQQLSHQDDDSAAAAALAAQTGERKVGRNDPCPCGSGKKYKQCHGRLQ

Row | Structure (SMILES) | Percent Effect [1] [%] | Percent Effect [2] [%] | Percent Effect [3] [%] | Percent Effect [4] [%] | Percent Effect (Trypanosoma cruzi) [%] | Percent Effect [5] [%] | Percent Effect [6] [%] | Percent Effect (Homo sapiens) [%] | Percent Effect [7] [%] | Percent Effect [8] [%] | Percent Effect [9] [%]
1 | c1cnc(N2C[C@H]3CCN(c4cccnc4)C[C@H]3C2)nc1 | -6.23 | -5.41 | -3.42 | -2.92 | -2.15 | -0.417 | 26.1 | 6.67 | 5.94 | 13.4 | 7.23
2 | CN(C)S(=O)(=O)N1CCC2(CCCN(Cc3ccc(F)cc3)C2=O)C1 (stereo unspecified) | -4.94 | 8.22 | -3.06 | 5.14 | 5.16 | 2.4 | 5.22 | 4 | 5.21 | -1.24 | -6.71
3 | CN(C)C(=O)NC1COC2(CCN(Cc3nccn3C)CC2)C1 (stereo unspecified) | 0.893 | 5.2 | -3.63 | 0.435 | -7.2 | 5.81 | 11.3 | -0.051 | 5.29 | 6.41 | 0.228
4 | Cc1ccc(C2COCCN2C(=O)c2ccc(CN(C)C)cc2)o1 (stereo unspecified) | -0.657 | -5.33 | -1.26 | 2.6 | -1.85 | 2.08 | 4.01 | 0.868 | 1.64 | 1.24 | -0.0158
5 | CC(C(N)=O)S(=O)(=O)Cc1cc(Cl)c2c(c1)OCO2 (stereo unspecified) | -0.171 | 15.8 | 1.18 | -10.6 | -3.83 | 7.91 | 6.51 | 7.44 | 5.42 | 13.6 | -7.99
6 | CCCc1ncc(C(=O)N2CCOC(c3nc(C)n[nH]3)C2)s1 (stereo unspecified) | -2.75 | -3.8 | 4.69 | 3.58 | -6.46 | 7.1 | 5.66 | 11.7 | 1.04 | -2.53 | 9.76
7 | CCC(=O)N1Cc2nccn2CC(CN(C)Cc2cccnc2)C1 (stereo unspecified) | -1.64 | 13.3 | 10.6 | -7.3 | -4.72 | 1.17 | 7.49 | -7.96 | 4.25 | 8.97 | -6.9
8 | Cc1nc(CN2CCc3cncnc3C2)oc1C | -0.217 | 2.74 | -102 | 7.08 | 5.09 | 16.8 | 3.55 | 2.92 | 2.15 | 12.5 | -7.36
9 | Cc1nn(C)c(N2CCOCC2)c1CNC1CCOc2ccccc21 (stereo unspecified) | -4.35 | 10.1 | -4.31 | 8.19 | 1.04 | 0.38 | 2.54 | -11.4 | 7.39 | 11.4 | -3.12
10 | Cc1cc(C)n(CC2CN(CCOc3cccc(C#N)c3)CCO2)n1 (stereo unspecified) | -6.03 | 13.2 | -3.15 | -7.82 | -1.21 | -0.719 | 1.44 | 6.94 | 7.39 | -6.17 | -0.144
11 | Cc1cccc(NC(=O)Cn2ncc(SCC(N)=O)c(Cl)c2=O)c1C | -3.9 | 5.48 | 4.95 | -15.5 | -4.31 | 3.18 | 22.5 | 17.6 | 5.38 | 5 | 79.5
